The structures appear in SMILES notation. Values joined by “and” are separate entries in the source; they are usually repeats but may differ in a detail not shown here. Identical values can stand only once. More than one record can exist for a structure, and the calls need not agree. Active and inactive are the calls of the source. Entries that show only a call come without a potency. Calls come from the whole dose curve; as a rule, active = well fitted activation curve with a large enough effect in the repeat runs; inconclusive = weak or mixed curves; inactive = flat fitted curve, though single readings scatter.
Potency is the fitted concentration of half-maximal effect.

The test can be described thus: A CellTox Green Cytotoxicity Assay to monitor cytotoxicity in HepG2 cells - 0 hour (AID 1224882). Note: nearly all actives have a fitted effect of over 35% in size. The following applies: CellTox Green fluorescence; series mostly up to 76.8 µM. The source says:
National Center for Advancing Translational Sciences [NCATS]
NIH Chemical Genomics Center [NCGC]
U.S. Environmental Protection Agency [EPA]
National Institutes of Environmental Health Sciences [NIEHS]
National Toxicology Program [NTP]
Cell-based models are critical for drug discovery. Determining the natural cytotoxic effects resulting from test compounds is an essential research activity. A CellTox Green Cytotoxicity Assay to monitor cytotoxicity in real time of continues cell culture during 40 hours of the compound treatment was used to screen Tox21 10K library compounds in HepG2 cells. CellTox Green Cytotoxicity Assay is a nonlytic, homogeneous, biofluorescent method to measure cytotoxicity in cell culture after experimental manipulation. The assay system uses a proprietary asymmetric cyanine dye that is excluded from viable cells but preferentially stains the dead cell's DNA. […] Viable cells produce no appreciable increases in fluorescence. Therefore, the fluorescence signal produced by the binding interaction with dead cell DNA is proportional to cytotoxicity.
The mixture of HepG2 cell suspension and reagents were dispensed at 600cells/6 ul/well in 1536-well tissue culture treated black solid bottom plates using a Multidrop dispenser. After the assay plates were incubated at a 37 C/5% CO2 incubator for 5 hours, 23 nL of compounds dissolved in DMSO, positive and negative controls was transferred to the assay plate by a pintool work station. The plates were incubated at 37 C for 40 hours. The fluorescence intensity were measured at 0h, 8h, 16h, 24h, 32h and 40h time points using ViewLux plate reader during compound treatment.
Turning to `O=c1n(CCO)c(=O)n(CCO)c(=O)n1CCO`, the Potency entry was “inactive and 43.6 µM (active)”.
`CN(C)CCCN1c2ccccc2CCc2ccc(Cl)cc21`: the Potency result was “inactive”.
On the same count and under the same terms, then `COC(=O)NN`, with “inactive”; and `O=C1CCCN1C1CCCCC1`, with “inactive”; and `Nc1c2c(nc3ccccc13)CCCC2O` (stereo not given), with “inactive”.
With `C1OCOCO1`, the Potency entry was “inactive”.
The same measure, in the same setting: the result for `CCOC(=O)c1ccc(C)cc1` reads “inactive”.
In the case of `O=C1CC2CC1C1CCCC21` (stereo not given), the Potency entry is “inactive”.
On to `COc1ccc(CCN(C)CCCC(C#N)(c2cc(OC)c(OC)c(OC)c2)C(C)C)cc1OC` (stereo not given), for which the Potency entry was “inactive”.
Turning to `CCc1ccc(O)c(OC)c1`, the Potency result is “inactive”.
On to `Cc1sccc1Br`, for which the Potency result was “inactive”.
Still for that read-out and setting: then `COC(=O)c1c(Cl)c(Cl)c(C(=O)OC)c(Cl)c1Cl`, with “inactive and 138 nM (active)”; and `ClC(Cl)(Br)Br`, with “inactive”.
As to `OC1CCCCC1c1ccccc1` (stereo not given), the Potency entry is “inactive”.
In the case of `CC(C)OC(=O)c1ccccc1`, the Potency result was “inactive”.
Regarding `CC(C[N+](C)(C)C)OC(N)=O` (stereo not given), the Potency entry was “inactive”.
Consider `NCCc1cnc[nH]1`, for which the Potency result is “inactive”.
Consider `CC(C)(C)NCCNC(C)(C)C`, for which the Potency result was “inactive”.
On the same count and under the same terms, then `CCn1nc(C(=O)O)c(=O)c2cc3c(cc21)OCO3`, with “inactive”; and `CC(=O)c1ccccc1O`, with “inactive”.
Consider `COc1ccc2c(c1)c(CC(=O)OCC(=O)O)c(C)n2C(=O)c1ccc(Cl)cc1`, for which the Potency result was “inactive”.
In the case of `CC(C)CNCC(C)C`, the Potency entry is “inactive”.
Consider `Cc1ccc(C#N)cc1`, for which the Potency result is “inactive”.
As for `CCc1cccc2c(CCO)c[nH]c12`, the Potency result is “inactive”.
For `NS(=O)(=O)c1ccccc1Cl`, the Potency entry is “inactive”.
Regarding `C1CN(CCOCCN2CCOCC2)CCO1`, the Potency result was “inactive”.
On to `Cc1cnc(NS(=O)(=O)c2ccc(N)cc2)nc1`, for which the Potency result is “inactive”.
As to `O=C(O)CN(CCOCCOCCN(CC(=O)O)CC(=O)O)CC(=O)O`, the cytotoxicity was -19.1% [at 0.29 µM] (inactive).
With `NC(=O)c1ccc([N+](=O)[O-])cc1`, the Potency result is “inactive”.
On to `NS(=O)(=O)c1cc2c(cc1Cl)NC(C1CC3C=CC1C3)NS2(=O)=O` (stereo not given), for which the Potency result is “inactive”.
As for `Oc1ccc(C2CNCCc3c2cc(O)c(O)c3Cl)cc1` (stereo not given), the Potency result is “inactive”.
With `CC(C)(CC(=O)O)C(=O)O`, the Potency entry was “inactive”.
Still for that read-out and setting: the result for `c1cnc(N2CCN(Cc3ccc4c(c3)OCO4)CC2)nc1` reads “inactive”; that for `CCCc1cc(C(N)=S)ccn1`, “inactive”.
With `O=c1cc(CO)occ1O`, the Potency entry was “inactive”.
Same read-out and setting: then `Cc1nc2c([nH]1)c(=O)n(C)c(=O)n2Cc1ccco1`, with “inactive”.
For `C[C@](N)(Cc1ccc(O)cc1)C(=O)O`, the cytotoxicity was 0.583% [at 6.97 µM] (inactive).
For the compound `CCOC(=O)Nc1ccc(NCc2ccc(F)cc2)nc1N`, the Potency entry was “inactive”.
As for `CCCCCCCCS(=O)(=O)Cl`, the Potency entry was “inactive”.
Turning to `CC(=O)OC/C=C(\C)CC/C=C(\C)CCC=C(C)C`, the Potency entry was “inactive”.

The values above are taken from PubChem BioAssay (Tox21).
